Results reported in PubChem BioAssay (NCATS).
Several values for one entry are separate records, joined by “and”; a condition that tells them apart may be missing. Identical values can stand only once. Results filed as inconclusive are left out. Unmarked numbers belong to inactive results. Activity calls are given as the source filed them. The call rests on the fitted dose curve; in most records, active means well fitted curve in the direction sought with a large enough effect; inconclusive means small, poorly fitted or top-dose-only effect, or another doubt; inactive means no such curve, though single readings can be large; an effect the other way counts as inactive or inconclusive. Where a SMILES comes first, the peptide text is derived from it. The star is where a group is joined. PhAc = O=C(Cc1ccccc1)*

Test: Primary qHTS for inhibitors of nuclear receptor binding SET domain protein 2 (NSD2) in an isogenic RCH-ACV NSD2 p.E1099K mutant (9B) (AID 1645876)
Settings: RCH-ACV NSD2 E1099K (9B) viability, CellTiter-Glo, 72 h; series mostly up to 44.9 µM; activity change, negative = viability loss: at the top concentration
Further: nearly all actives have a fitted effect of over 70% in size.
On the % scale 0 is the no-effect control and ±100 the full control effect; potency means the concentration at half of the fitted maximal effect.

Row | SMILES | Potency | activity change, negative = viability loss | outcome
1 | COc1cc2nc(=NC(=O)c3cccnc3)n3c(c2cc1OC)NCC3 | 4.59 µM (active) | – | –
2 | CCc1nn(CCO)c(CC)c1Oc1cc(C#N)cc(C#N)c1 | – | -3.22% | –
3 | CN1CCN(C2=Nc3ccccc3Nc3ccc(O)cc32)CC1 | – | – | inactive
4 | CN[C@H](CNC(=O)N1CCC[C@@H]([C@@H](OCCNC(=O)OC)c2cccc(Cl)c2)C1)C[C@H]1CCCOC1 | – | 3.44% | –
5 | Cc1ccc(Cl)cc1N(CC(=O)Nc1c(F)cccc1F)S(C)(=O)=O | – | -2.84% | –
6 | COc1cnc(-n2cnc(C)n2)c2[nH]cc(C(=O)C(=O)N3CCN(C(=O)c4ccccc4)CC3)c12 | – | – | inactive
7 | COc1ccc(CCc2nc3cc(-c4c(C)noc4C)ccc3n2C[C@H](C)N2CCOCC2)cc1Cl | 3.65 µM (active) | – | –
8 | FC(F)(F)Oc1ccc(-c2ccc3nnc(C(F)(F)F)n3c2)cc1 | – | -7.76% | –
9 | COc1ccc(OC)c(C2C(C#N)=C(N)Oc3n[nH]c(-c4ccc5ccccc5c4)c32)c1 (stereo unspecified) | – | -5.92% | –
10 | CC[C@H](NC(=O)c1c(O)c(-c2ccccc2)nc2ccccc12)c1ccccc1 | – | -20.7% | –
11 | CCCN(CCN1CCN(c2ccccc2OC)CC1)C1CCc2ncsc2C1 (stereo unspecified) | – | -9.46% | –
12 | CC[C@@H](Nc1c(Nc2cccc(C(=O)N(C)C)c2O)c(=O)c1=O)c1ccc(C)o1 | – | -25.6% | –
13 | CCC(C)(C)C1CCc2c(sc(NC(=O)c3ccc(Br)cc3)c2C#N)C1 (stereo unspecified) | – | – | inactive
14 | COc1cccc(OC)c1-c1ccc(C[C@H](NC(=O)c2c(Cl)cccc2Cl)C(=O)O)cc1 | – | 3.35% | –
15 | O=C(O)Cn1nnc(-c2ccc(CN(CCCCOc3ccc(CN4CCCC4)cc3)CCc3ccccc3)cc2)n1 | – | -5.59% | –
16 | CCC[C@H](N[C@@H](C)C(=O)N1[C@H](C(=O)O)C[C@@H]2CCCC[C@@H]21)C(=O)O | – | -8.94% | –

Test: Primary qHTS for inhibitors of nuclear receptor binding SET domain protein 2 (NSD2) in an RCH-ACV wild type WT cells (2C) (AID 1645877)
Settings: RCH-ACV (leukaemia line) NSD2 WT (2C) viability, CellTiter-Glo, 72 h; series mostly up to 44.9 µM; activity change, negative = cell killing: at the top concentration

Row | SMILES | activity change, negative = cell killing | outcome | Potency
17 | CCOC(=O)C1=C(N)Oc2ccc(Cl)cc2C1C(C#N)C(=O)OCC (stereo unspecified) | -6.02% | – | –
18 | Cc1ccc(-c2c(-c3nn(C)c4ncnc(N5CCC(N6CCCCC6)C5)c34)cnn2C)cc1 (stereo unspecified) | 1.64% | – | –
19 | O=[N+]([O-])c1cc(Cl)ccc1S(=O)(=O)N1CCN(Cc2ccccc2)CC1 | 2.58% | – | –
20 | Fc1ccc(-c2c3cccc(C(F)(F)F)c3nn2Cc2ccc(F)cc2Cl)cc1 | – | inactive | –
21 | COc1cccc(C(=O)NCCNc2nc3cc(C)cc(C)c3cc2C#N)c1 | -21.7% | – | –
22 | CCOC(=O)CNC(=O)[C@@H]1CCCN1C(=O)Cc1ccccc1 (PhAc-Pro-Gly-OEt) | -14.1% | – | –
23 | NC(=O)c1ccc(F)c2c1C[C@@H](N(C1CCC1)C1CCC1)CO2 | 2.15% | – | –
24 | Cc1oc2nc3c(c(NC(=O)CN4CCCC4=O)c2c1C)CCCC3 | – | inactive | –
25 | Cc1[nH]c2ccccc2c1CC(=O)N[C@@H](Cc1ccccc1)C(=O)N(C)c1ccccc1 | -19.7% | – | –
26 | O=C(Nc1ccccc1)Nc1ccc(-c2ccc(C(=O)C3CCCC3C(=O)O)cc2)cc1 (stereo unspecified) | – | inactive | –
27 | Cc1ncc(NC(=O)c2ccc(CN3CCN(C)CC3)c(C(F)(F)F)c2)cc1Nc1nccc(-c2cccnc2)n1 | – | – | 8.17 µM (active) and 5.9 µM (active)
28 | O=C(Nc1ccc(N2CCC(C(=O)N3CCOCC3)CC2)cc1)c1cnc(Oc2ccccc2)nc1 | – | inactive | –
29 | CCOC(=O)COc1ccc2c(c1)C[C@@H](NC[C@H](O)c1cccc(Cl)c1)CC2 | 3.89% | – | –
30 | CC(C)c1c(NC(=O)Nc2ccc(Cl)cc2)c(=O)n(-c2ccccc2)n1C | -22.2% | – | –
31 | CCOC(=O)CSc1nc2c(sc3ccccc32)c(=O)n1CCCN1CCCC1 | -16.6% | – | –
32 | FC(F)(F)c1nnc2c(Sc3ccccc3)nc3ccc(Cl)cc3n12 | – | – | 3.65 µM (active)
33 | O=C(c1ccc(Cl)c([N+](=O)[O-])c1)N1CCN(c2ccccc2F)CC1 | – | – | 16.3 µM (active)
34 | CCNC(=O)C1CC(F)(c2ccc(CN3CCCC3)c(F)c2)C1 (stereo unspecified) | – | inactive | –
35 | COc1cc2nc(=NC(=O)c3cccnc3)n3c(c2cc1OC)NCC3 | – | – | 5.15 µM (active)
36 | CCc1nn(CCO)c(CC)c1Oc1cc(C#N)cc(C#N)c1 | -5.81% | – | –
37 | CN1CCN(C2=Nc3ccccc3Nc3ccc(O)cc32)CC1 | – | inactive | –
38 | CN[C@H](CNC(=O)N1CCC[C@@H]([C@@H](OCCNC(=O)OC)c2cccc(Cl)c2)C1)C[C@H]1CCCOC1 | 4.29% | – | –
39 | Cc1ccc(Cl)cc1N(CC(=O)Nc1c(F)cccc1F)S(C)(=O)=O | -0.124% | – | –
40 | COc1cnc(-n2cnc(C)n2)c2[nH]cc(C(=O)C(=O)N3CCN(C(=O)c4ccccc4)CC3)c12 | – | inactive | –
41 | COc1ccc(CCc2nc3cc(-c4c(C)noc4C)ccc3n2C[C@H](C)N2CCOCC2)cc1Cl | – | – | 2.58 µM (active)
